Here are results for 95 molecules from PubChem BioAssay AID2314 (National Center for Advancing Translational Sciences (NCATS), 2010).

The structures appear in SMILES notation. Values joined by “and” are separate entries in the source; they are usually repeats but may differ in a detail not shown here. Equal values may be shown once. Screen size: about 300,000 compounds; about 37,000 (12%) were called active. The entries come from a sample that favours actives as a whole. Unmarked numbers belong to inactive results. Rule as the data show it: active = max response mostly above about 13% (no sharp cut-off); inactive = mostly below about 14%.

The experiment in a line: Cycloheximide Counterscreen for Small Molecule Inhibitors of Shiga Toxin. Also: read at 38.3 µM for the half of the compounds with a filed dose; 0% is about no effect. To be noted: cell reporter, cycloheximide protein synthesis inhibition counterscreen; stronger effect = higher value. In general terms: Counterscreens check selectivity or assay interference.
For the molecule `N#C/C(=C/c1ccc(Cl)cc1)NC(=O)c1ccccc1`, the max response was 17.9%.

In the case of `CNC(=O)c1nnc(Cc2ccc(Cl)cc2)o1`, the max response is 11.5%.

On to `CCN(CC)CCN1C(=O)C(=O)/C(=C(/O)c2ccccc2)C1c1ccccc1F` (stereo not given), for which the max response is -1.86%.

`Cc1nn(CC(=O)N2CCCCC2)c(=O)c2nn(-c3ccccc3)c(C)c12`: the max response was -0.579%.

For the molecule `O=S(=O)(c1cc(Cl)ccc1Cl)N1CCN(Cc2ccco2)CC1`, the max response is -2.5%.

For `Cc1ccc(NC(=S)N(CCN(C)C)Cc2cccs2)cc1C`, the max response is -3.5%.

As for `COC(=O)c1cn(CC(=O)NCc2cccs2)c2ccccc12`, the max response is 68.2% (active).

As to `COc1ccc(CC(=O)Nc2ccccc2NC(=O)c2ccco2)cc1OC`, the max response is 6.8%.

In the case of `NC(=O)c1ccc(NC(=O)COC(=O)C(Cc2ccccc2)NC(=O)c2ccccc2)cc1` (stereo not given), the max response is -2.16%.

In the case of `O=C(COc1ccc([N+](=O)[O-])cc1)Nc1cccc(C(=O)Nc2ccccc2C(=O)O)c1`, the max response was -6.64%.

In the case of `CC(C)(C)c1ccccc1NC(=O)CN1C(=O)NC2(CCCC2)C1=O`, the max response is -4.11%.

Consider `Cc1nnc(OCC(=O)NCCC2=CCCCC2)c2ccccc12`, for which the max response was -1.88%.

For `CC(NCc1nc2ccccc2n1C)C12CC3CC(CC(C3)C1)C2` (stereo not given), the max response was -1.92%.

`O=C1CCN(CCc2ccccc2)CCN1CCOc1ccccc1`: the max response is 10.9% (active).

Take `CCOCC(=O)Nc1sc2c(c1C(=O)OCC)CCCC2`: the max response is -2.31%.

For `O=C(CCl)N(Cc1cccc([N+](=O)[O-])c1)c1cccc(Cl)c1`, the max response was -0.93%.

For `COc1ccc2cc(CCl)c(Cl)nc2c1`, the max response was 27% (active).

For the molecule `Cc1ccc(CN2CCN(Cc3ccccc3-c3ccco3)CC2CCO)o1` (stereo not given), the max response was -2.94%.

As to `NC(=O)c1sc2nc3c(c(-c4ccccc4)c2c1N)CCC3`, the max response was -2.08%.

With `Nc1c(C(=O)NCc2ccccc2)sc2nc3c(cc12)C(=O)CCC3`, the max response is 8.86%.

As for `CN(CC(=O)Nc1ccccc1F)CC(=O)Nc1ccccc1Br`, the max response was 27.5%.

For the molecule `N/C(=N\OC(=O)CCC1CCCCC1)c1ccccn1`, the max response is 38.6% (active).

Turning to `CCN(CC)S(=O)(=O)c1cc(C(=O)Nc2ccccn2)ccc1C`, the max response is 45.1% (active).

`COc1ccc(N2CCN(S(=O)(=O)CCNC(=O)C34CC5CC(CC(C5)C3)C4)CC2)cc1`: the max response was -6.7%.

For `CC[C@H](C)[C@H](NC(=O)[C@H](CCCNC(=N)N)NC(=O)[C@H](CCCNC(=N)N)NC(=O)[C@H](CC(C)C)NC(=O)[C@H](Cc1ccccc1)NC(=O)CNC(=O)CNC(=O)[C@@H](N)Cc1ccc(O)cc1)C(=O)N[C@@H](CCCNC(=N)N)C(=O)N1CCC[C@H]1C(=O)N[C@@H](CCCCN)C(=O)N[C@@H](CC(C)C)C(=O)N[C@@H](CCCCN)C(=O)N[C@@H](Cc1c[nH]c2ccccc12)C(=O)N[C@@H](CC(=O)O)C(=O)N[C@@H](CC(N)=O)C(=O)N[C@@H](CCC(N)=O)C(=O)O`, the max response was -3.93%.

`CC(C)c1nc2cc(C(=O)NC(C)c3cnn(C)c3)ccc2o1` (stereo not given): the max response is 16.9% (active).

Turning to `CCc1nn(CC(=O)N2CCN(c3cc(C)ccc3C)CC2)c(=O)c2cc3occc3n12`, the max response was -8.63%.

With `COc1ccc(/C=N/OCc2ccccc2C#N)c(OC)c1`, the max response was 38% (active).

`C=C1CCN(Cc2ccc(OC)cc2)S(=O)(=O)c2ccccc21`: the max response was 12.8%.

With `COc1ccc(S(=O)(=O)Nc2ccccc2C(=O)N2CCCC2)cc1C`, the max response was -0.906%.

As to `COc1cccc(NC(=O)CSc2nnc(Cc3ccc(OC)c(OC)c3)o2)c1`, the max response was -3.54%.

With `CCOC(=O)N1CCN(c2cc(C)c([N+](=O)[O-])cc2F)CC1`, the max response is 16.3%.

On to `CC1=NN(c2ccc(Cl)c(C(=O)O)c2)C(=O)/C1=C/c1ccc(-c2ccccc2[N+](=O)[O-])o1`, for which the max response is -3.39%.

Regarding `COc1ccc(N2CCN(C(=O)CSc3nc4cc(OC)c(OC)cc4cc3C#N)CC2)cc1`, the max response is 2.1%.

With `Cc1c(C(=O)Nc2cccc(-c3nnc4n3CCCCC4)c2)oc2ccccc12`, the max response is 13%.

Turning to `O=C1NC(Nc2nc3ccccc3s2)(C(F)(F)F)C(=O)N1C1CCCCC1` (stereo not given), the max response was 0.879%.

Regarding `O=[N+]([O-])c1cc(C(F)(F)F)ccc1NCCc1ccncc1`, the max response is 9.83%.

Regarding `COc1ccc(N/C=C(\C2OC(=O)c3ccccc32)[N+](=O)[O-])cc1` (stereo not given), the max response was 7.23%.

`Cc1c(C(=O)N/N=C/c2ccccc2)[nH]c2c([N+](=O)[O-])cccc12`: the max response was 1.12%.

Consider `Cc1cccc(C)c1NC(=O)c1ccc(CN2CCc3ccccc3C2)cc1`, for which the max response is -1.05%.

Turning to `CN(C)c1ccc(NC(=O)CN2C3CCCC2CC(NC(=O)c2ccccc2)C3)cc1` (stereo not given), the max response was -6.36%.

Regarding `CC(OC(=O)c1ccc2noc(-c3ccccc3)c2c1)C(N)=O` (stereo not given), the max response is 2.78%.

Take `Nc1ccc(N=Nc2ccccc2Cl)c(N)n1`: the max response is 25.9% (active).

In the case of `CCOc1ccc(NC(=O)COc2ccc(S(=O)(=O)N3CCCC3)cc2)cc1`, the max response is 1.08%.

Take `Cc1cccc(NC(=O)/C=C/c2ccc3c(c2)OCO3)n1`: the max response is 64.4% (active).

For the molecule `CC(C)CC(O)C1CCN(C(=O)CCc2nnc(-c3ccc4c(c3)OCO4)o2)CC1` (stereo not given), the max response is 13.8%.

For `CC(=O)NC1CCN(CC(=O)Nc2nccs2)CC1`, the max response was 4.21%.

Turning to `O=C(Nc1nnc(S(=O)(=O)N2CCCCCC2)s1)c1cccc(Br)c1`, the max response was -2.43%.

Take `CC(C)=C1SC(N2CCN(c3ccc(C)c(Cl)c3)CC2)=NC1=O`: the max response is -1.62%.

In the case of `Cc1ccnc(N2CCCC(C(=O)NC3CC3)C2)n1` (stereo not given), the max response was -3.55%.

For the molecule `CN(CCOc1ccccc1)Cc1nc2cc(Cl)ccc2c(=O)[nH]1`, the max response is 2.21%.

As for `CCC(C)N1C(=S)SC(C)(C)C1N(O)C(=O)NC1CCCCC1` (stereo not given), the max response was -3%.

Regarding `O=C(NCCc1ccc(Cl)cc1)C1CCCN1C(=O)NCc1ccccc1` (stereo not given), the max response was -1.54%.

Regarding `CN(CCOc1ccccc1)C(=O)c1cc(COc2c(F)cccc2F)on1`, the max response was 15.4%.

In the case of `CC(=O)N(C)c1ccc(NC(=O)Nc2cccc3ccccc23)cc1`, the max response was 33% (active).

Turning to `CCc1ccnc(NC(=O)Nc2ccc(OCc3ccccc3)cc2)c1`, the max response was 4.28%.

Turning to `CC(=O)Nc1nc(N(C)C)nc(N(C)C)n1`, the max response was 26.5% (active).

On to `COc1ccc(OCCC(=O)c2ccc(OC)cc2)cc1`, for which the max response is 4.64%.

For `Cc1ccc(-n2c(C)cc(/C=N/Nc3ccc([N+](=O)[O-])cn3)c2C)c(C)c1`, the max response is 20.7%.

`CCOc1cc(C(=S)N2CCOCC2)ccc1OS(=O)(=O)c1ccc(Br)cc1`: the max response was -1.79%.

On to `CC(C)CC(CC(C)C)=NNC(=O)c1ccc(CSc2nncn2C)cc1`, for which the max response was -1.48%.

For the molecule `COc1ccc(C(=O)O)cc1S(=O)(=O)NCc1cccnc1`, the max response was 1.18%.

In the case of `Cc1onc(-c2ccccc2Cl)c1C(=O)OCC(=O)c1ccccc1`, the max response is 38.6% (active).

Turning to `CC(C)c1nc(-c2ccccn2)no1`, the max response is 22.8% (active).

`CCOc1ccc(/C(O)=C2\C(=O)C(=O)N(c3ccc(OC)cc3)C2c2ccccc2[N+](=O)[O-])cc1` (stereo not given): the max response is 45.2% (active).

Regarding `O=C1C(C=NCC2CCCO2)=C(O)c2ccccc21` (stereo not given), the max response was 32.1% (active).

On to `CCO[C@@H]1OC(C(=O)NC2CC2)=C[C@H](C)[C@H]1CCCO`, for which the max response was -1.17%.

Consider `COc1cc(CN2CCC(C(N)=O)CC2)ccc1OCc1ccccc1`, for which the max response was 34.9% (active).

For the molecule `S=C(NCc1cccs1)Nc1ccc(Cl)cc1`, the max response was 13.8%.

With `Cc1ccc(-c2cc(=O)c3ccc(Cl)cc3[nH]2)cc1`, the max response was -0.873% and 14.9%.

With `Cc1ccc(S(=O)(=O)N(C)C)cc1NC(=O)/C=C/c1cccs1`, the max response was -3.65%.

As to `CC(C)(C)c1ccc(C(=O)NCCC(=O)NCc2ccco2)cc1`, the max response was 6.14%.

Take `CCN(CC)CCNC(=O)CCCCCn1c(=O)[nH]c2cc(C(=O)OC)ccc2c1=O`: the max response is -5.11%.

As for `O=C1c2ccccc2NC(c2ccccn2)N1NS(=O)(=O)c1ccccc1` (stereo not given), the max response is 3.3%.

In the case of `Oc1c(Br)cc(/C=N/NC(=S)NCC2CCCO2)cc1Br` (stereo not given), the max response is 1.44%.

Regarding `Cc1ccc2c(c1)N(C(=O)CCC(=O)N1CCc3ccccc3C1)CCO2`, the max response was 13.8%.

Take `COc1ccc(C2=NN(C(=O)c3ccccc3C(=O)O)C(c3ccccc3O)C2)cc1` (stereo not given): the max response was 40.6% (active).

As to `COCCCNC(=O)CN1C(=O)CSc2ccc(S(=O)(=O)N3CCOCC3)cc21`, the max response was -0.345%.

Turning to `COc1ccccc1C(=O)Oc1ccc(N2C(=O)CCC2=O)cc1`, the max response was -4.08%.

In the case of `CCOCc1nnc(NC(=O)CCS(=O)(=O)Cc2ccccc2)s1`, the max response is -1.02%.

In the case of `CC(=O)Nc1ccc(NC(=O)C2CCCN2S(=O)(=O)c2cccc(C(F)(F)F)c2)cc1` (stereo not given), the max response was 0.889%.

With `CC1CC(NC(=O)/C(C#N)=C/c2ccc[nH]2)CC(C)(C)C1` (stereo not given), the max response was 4.89%.

As for `COCCNC(=O)c1ccc(N2CCC3(CC2)OCCO3)c([N+](=O)[O-])c1`, the max response was -2.09%.

For `Cc1c(S(=O)(=O)N2CC(C)CC(C)C2)c(=O)n(C)c(=O)n1C` (stereo not given), the max response is -2.35%.

For `COc1ccc(C2=Nc3cc(C)ccc3OC2)cc1`, the max response is 33.1% (active).

As for `CCC(C(=O)OC)n1cnc2c(oc3ccccc32)c1=O` (stereo not given), the max response is -2.56%.

With `COc1ccccc1C(=O)N1CCNC(=O)C1CC(=O)Nc1ccc(Cl)cc1` (stereo not given), the max response was -1.23%.

In the case of `COc1cc(C(=O)N2CCN(C/C=C/c3ccccc3)CC2)cc(OC)c1C`, the max response is -2.42%.

As to `CSc1ccc(/C=N/NC(=O)c2cccc(Cl)c2)cc1`, the max response is 96.6% (active).

For `CCCC(C)C(=O)NCc1ccncc1` (stereo not given), the max response was -3.47%.

Take `COC(=O)c1ccccc1NC(=O)C1CCN(S(=O)(=O)c2cc(OC)ccc2OC)CC1`: the max response was -2.41%.

As to `C/C(=N\NC(N)=S)c1cccnc1`, the max response was -2.63%.

In the case of `CC(C)C(c1nnnn1C1CCCCC1)N1CCN(C(=O)c2ccco2)CC1` (stereo not given), the max response was -3.08%.

In the case of `CCN(CC)c1ccc(C(=O)NNC(=O)CCc2nc3ccccc3c(=O)[nH]2)cc1`, the max response was 8.34%.

For the molecule `Cc1c(C)n(Cc2ccc(Cl)cc2)c2ccc(C(=O)NCCCN3CCOCC3)cc12`, the max response was -6.61%.
